Source: PubChem BioAssay (NCATS)
The source made the active and inactive calls. Where a call stands in place of a potency, no number is given. The call rests on the fitted dose curve; in most records, active means well fitted activation curve with a large enough effect; inconclusive means small, poorly fitted or top-dose-only effect; inactive means flat fitted curve, though single readings scatter.

experiment: Confirmation and Secondary Assay for Modulators of Hemoglobin Beta Chain Splicing at IVS2 654 locus (AID 910); settings: HeLa EGFP-654 splicing reporter, GFP fluorescence, 48 h; series mostly up to 46.1 µM;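 further: HeLa cells stably carrying EGFP split by mutant beta-globin IVS2-654 intron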;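 further: potency of activators that raise GFP signal by restoring correct splicing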
From the text: NIH Chemical Genomics Center [NCGC] NIH Molecular Libraries Screening Centers Network [MLSCN] MLSCN Grant: 1 X01 MH080684-01 PI Name: Dr. Ryszard Kole NCGC Assay Overview: Modulation of Alternative Splicing as Therapy Abnormal splicing is associated with a number of diseases, including cancer and genetic diseases such as cystic fibrosis, muscular dystrophy and beta-thalassemia. Alteration of disease associated splicing patterns provides a promising target for treatment. […] Mutations in the second intron of the b-globin gene at positions 654 or 705 are clinically relevant and cause mis-splicing which results in an out of frame gene product. […] EGFP-654 HeLa Cells as screen system. HeLa cell lines were stably transfected with a construct in which the EGFP (enhanced green fluorescent protein) cDNA was interrupted by the second intron of the beta-globin gene (IVS2-654). The ISV2 intron contains mutations which cause mis-splicing of EGFP and premature termination of EGFP which results in a nonfluorescent protein product. […] Expression of the transgene was driven by the CMV promoter. We concluded that a low molecular weight compound, which restored correct splicing of intron 2 would also generate functional EGFP protein, resulting in a fluorescent signal. Thus, the HeLa cells that express the EGFP-654 construct can be used for high throughput screening of a chemical library.
NCGC Assay Protocol Summary: Confirmatory Screening. Freshly thawed HeLa EGFP-654 cells were seeded in 5 ul of optimem media (Invitrogen) containing 2 % fetal calf serum (Hyclone) and 1x penicillin/streptomycin (Invitrogen) at a concentration of 500 cells per well in 1536-well plates. Cells were incubated overnight at 37C in 5% CO2. The next day, cells were treated with DMSO, 500 nM antisense ISV2 654 PNA control oligo, or library compound and allowed to grow at 37C in 5% CO2 for 2 days. The PNA oligo blocked the mutation site in the intron and allowed proper (wild type) splicing to occur, resulting in full length EGFP expression and also allowed for optimization of the assay parameters. Plates were read in the Acumen Explorer (TTP Labtech) using 488 nm laser excitation and 500-520 nm emission PMT filter in a 1 x 8 uM capture mode. Fluorescnet objects ranging in size from 5 to 250 uM were measured and the total peak GFP intensity for each well was used for data analysis. Keywords: Thalassemia, beta-thalassemia, beta-globin, EGFP, ISV2 654, ISV2 705, SSO, PNA, antisense, splicing, MLSMR, MLSCN, NIH Roadmap, qHTS, NCGC
Potency means the concentration at half of the fitted maximal effect.

| Compound | Potency |
| --- | --- |
| O=c1c(O)c(-c2ccc(O)cc2O)oc2cc(O)cc(O)c12 | inactive |
| Cc1ncc([N+](=O)[O-])n1CC(C)O (configuration not stated) | inactive |
| Cc1cc(C2CCCCC2)n(O)c(=O)c1 | inactive |
| Nc1nc(Cl)nc2c1ncn2[C@H]1C[C@H](O)[C@@H](CO)O1 | inactive |
| O=C(c1ccccc1)c1ccc2n1CCC2C(=O)O (configuration not stated) | inactive |
| CS(=O)(=O)OCCCCOS(C)(=O)=O | inactive |
| O=C(O)c1cc(=O)c2c(OCC(O)COc3cccc4oc(C(=O)O)cc(=O)c34)cccc2o1 | inactive |
| CCN(CC)C(=S)SSC(=S)N(CC)CC | inactive |
| CCCOc1ccc2nc(NC(=O)OC)[nH]c2c1 | inactive |
| O=C(O)c1cccnc1Nc1cccc(C(F)(F)F)c1 | inactive |
| Cc1cc2c(s1)Nc1ccccc1N=C2N1CCN(C)CC1 | inactive |
| O=C(CCc1ccc(O)cc1)c1c(O)cc(O)cc1O | inactive |
| CCc1nc(N)nc(N)c1-c1ccc(Cl)cc1 | inactive |
| Cc1c(OCC(F)(F)F)ccnc1CS(=O)c1nc2ccccc2[nH]1 (configuration not stated) | inactive |
| CN(C)CCc1c[nH]c2ccc(Cn3cncn3)cc12 | inactive |
| CC1Cc2ccccc2N1NC(=O)c1ccc(Cl)c(S(N)(=O)=O)c1 (configuration not stated) | inactive |
| S=c1nc[nH]c2nc[nH]c12 | 3.16 µM (active) |
| Nc1cc(C(Cl)=C(Cl)Cl)c(S(N)(=O)=O)cc1S(N)(=O)=O | inactive |
| CCCc1cc(=O)[nH]c(=S)[nH]1 | inactive |

| Compound | Potency |
| --- | --- |
| NNc1nncc2ccccc12 | inactive |
| Cc1ccc(C)c(OCCCC(C)(C)C(=O)O)c1 | inactive |
| NS(=O)(=O)c1cc(C(=O)O)c(NCc2ccco2)cc1Cl | inactive |
| COc1c2occc2cc2ccc(=O)oc12 | inactive |
| O=C(NC(Cc1cc(=O)[nH]c2ccccc12)C(=O)O)c1ccc(Cl)cc1 (configuration not stated) | inactive |
| O=c1oc2cc(O)ccc2s1 | inactive |
| Nc1ccc(S(N)(=O)=O)cc1 | inactive |
| O=C(O)c1cn(-c2ccc(F)cc2)c2cc(N3CCNCC3)c(F)cc2c1=O | inactive |
| NC(=NCc1ccccc1)NC(=O)c1nc(Cl)c(N)nc1N | inactive |
| CC1(C)NC(=O)N(c2ccc([N+](=O)[O-])c(C(F)(F)F)c2)C1=O | inactive |
| Cc1cc2cc3c(C)cc(=O)oc3c(C)c2o1 | inactive |
| NCCCCNCCCN | inactive |
| Cc1cccc(CN2CCN(C(c3ccccc3)c3ccc(Cl)cc3)CC2)c1 (configuration not stated) | inactive |
| CCN(CCO)CCCC(C)Nc1ccnc2cc(Cl)ccc12 (configuration not stated) | inactive |
| c1ccc2[nH]c(-c3cscn3)nc2c1 | inactive |
| CN1CCC(=C2c3ccccc3CCc3sccc32)CC1 | inactive |
| Cc1ccc(S(=O)(=O)NC(=O)NN2CC3CCCC3C2)cc1 (configuration not stated) | inactive |
| CN1C(C(=O)Nc2ccccn2)=C(O)c2sccc2S1(=O)=O | inactive |
